Laboratory results published in PubChem BioAssay (NCATS).
Inconclusive results are not listed. Activity calls are given as the source filed them. Unless noted, calls follow the shape of the dose curve; as a rule, active = well fitted curve in the direction sought with a large enough effect; inconclusive = small, poorly fitted or top-dose-only effect, or another doubt; inactive = no such curve, though single readings can be large; an effect the other way counts as inactive or inconclusive.

How the values were obtained:
[1] = target: phosphoglycerate mutase (Leishmania major) (UniProt Q4Q090); test: qHTS Validation Assay to Find Inhibitors of Phosphoglycerate Mutase (AID 504548); also: series mostly up to about 58 µM
Summary of the method: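 Lm PGAM 1.25nM final; 100 mM TEA pH 7.6, 5 mM MgCl2, 0.01% Tween-20; 45 min RT; Kinase-GloPlus, 10 min; end-point luminescence. Enzyme-free wells as negative controls.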

[2] = qHTS for Inhibitors of ATXN expression: Validation of Cytotoxic Assay (AID 588349)
Summary of the method: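 Read-out: ATP-based luminescence (CellTiter Glo) reflecting viability of HEK293 cells after 72 hr incubation at 37 degrees C with a concentration series of each compound.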

[3] = qHTS for Inhibitors of ATXN expression: Validation (AID 588378); also: series mostly up to about 57 µM; nearly all actives have a fitted effect of over 75% in size
Summary of the method: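 After a 2 h attachment and 24 h compound incubation, HEK293-ATXN2-FFLuc wells are read for fluorescence at 405 nm excitation/525 nm emission as a viability measure, then for Bright-Glo luminescence reflecting ATXN2 expression.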

[4] = target: Glutaminase kidney isoform, mitochondrial (Homo sapiens) (UniProt O94925); test: qHTS for Inhibitors of Glutaminase (GLS): LOPAC Validation (AID 624146);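 also: glutamate product detected by oxidase and peroxidase coupled Amplex red fluorescence gain; series mostly up to about 46 µM; nearly all actives have a fitted effect of over 60% in size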
Summary of the method: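 Read-out is an Amplex red fluorescence increase coupled through glutamate oxidase and HRP, measured before and after 30 min room-temperature incubation. hKGA is in 45 mM KH2PO4 (pH 8.2) with 0.02% Tween-20; glutamine added as 1mM solution.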

[5] = qHTS of Trypanosoma Brucei Inhibitors: LOPAC Validation (AID 624147)
Summary of the method: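 Screened from lowest to highest concentration, compounds were pinned into TbPYK/substrate mixtures, and ADP (130 uM final) was added. Plates sat at room temperature for 45 min prior to Kinase-Glo Plus detection by luminescence.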

[6] = target: Glucagon-like peptide 1 receptor (Homo sapiens) (UniProt P43220); test: qHTS of GLP-1 Receptor Agonists: LOPAC Validation (AID 624148);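 also: luminescence from a luciferase reporter switched on by cAMP; higher luminescence signal means agonism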
Summary of the method: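 Agonism scored as increased luciferase luminescence driven by cAMP in HEK293 clones carrying GLP-1R. Cells settled 12 hours, received compound for 4-6 hr at 37 deg C, 5% CO2, and were read after 12 min detection reagent at RT.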

[7] = qHTS of Nrf2 Activators: LOPAC Validation (AID 624149)
Summary of the method: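 Luminescence read-out of ARE-luciferase activation: AREc32_Fluc cells treated with compounds for 24 hr at 37 deg C, then lysed with Steady-Glo for 30 min at room temperature before reading.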

[8] = HTS Assay for Allosteric Antagonists of the Human D2 Dopamine Receptor: Hit Validation in HTRF (AID 624455);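 also: stable D1 dopamine receptor cell line scored for blocking the D1 response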
Summary of the method: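 First, antagonism was screened by calcium flux in a force-coupled, inducible Hek293 Trex D2 line challenged with EC80 dopamine. Hits then went into an HTRF assay in cells stably expressing D1, testing inhibition of the D1 response.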

[9] = target: Arylsulfatase A (Homo sapiens) (UniProt P15289); test: qHTS screen for enhancers of Arylsulfatase A (ASA1): LOPAC Validation Assay (AID 720538)
Summary of the method: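 Cell-based enhancement test: residual ASA activity in SV40-transformed I179S patient fibroblasts is measured by pNCS turnover (0.5mM final, 14h, room temperature) following 48h compound incubation; higher fluorescence indicates activation.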

[10] = qHTS for compounds that reverse cellular toxicity of Amyloid beta (A-beta) peptide in yeast: LOPAC Validation Assay (AID 720559)
Summary of the method: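 Here, A-beta-toxic yeast grow with test compounds at 30 C for 48 hr before optical density at 600 nm is recorded; data are normalized against DMSO and the FeCl3-clioquinol control.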

[11] = qHTS for Activators of Parkin Expression: LOPAC Validation Assay (NLuc Reporter) (AID 720572)
Summary of the method: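 Parkin promoter-driven FLuc/NLuc neuronal reporter cells; 24 h plating, 7-pt dose response, 24 h at 37 C/5% CO2; FLuc then NanoLuc reagent, 10 min each, luminescence; DMSO/positive control normalized.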

[12] = qHTS for Activators of Parkin Expression: LOPAC Validation Assay (FLuc Reporter) (AID 720573)
Summary of the method: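 Readout is FLuc luminescence from neuronal reporter cells (Parkin promoter, FLuc plus NLuc) after 24 h compound exposure in dose response. Values normalized to neutral DMSO and positive-control compounds.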

[13] = target: T1, Hexokinase-4 (Homo sapiens) + Glucokinase regulatory protein (Homo sapiens) (UniProt P35557+Q14397); test: qHTS assay for inhibitors of recombinant human GCK-GKRP interaction: Diaphorase-coupled assay (AID 743205)
Summary of the method: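 Signal derives from resorufin generated by diaphorase, linked to GCK turnover of glucose (5 mM) and ATP (0.4 mM). Enzyme complex was added after a 20-minute compound preincubation and monitored for 30 minutes.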

[14] = target: T1, Hexokinase-4 (Homo sapiens) + Glucokinase regulatory protein (Homo sapiens); test: qHTS assay for inhibitors of recombinant human GCK-GKRP interaction: ADP-Glo assay (AID 743206)
Summary of the method: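 GST-GCK and FLAG-GKRP (15 nM each in the dispensed mix, with 2 uM S6P) react with 0.4 mM ATP and 5 mM glucose (final) in Hepes pH 7.6 for 60 min at room temperature. ADP is measured by ADP-Glo luminescence.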

[15] = target: T1, Hexokinase-4 (Homo sapiens) + Glucokinase regulatory protein (Homo sapiens); test: qHTS assay for inhibitors of recombinant human GCK-GKRP interaction: HTRF assay (AID 743207)
Summary of the method: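 Titration screening format: recombinant GST-GCK and FLAG-GKRP at 5 nM, S6P at 2 uM, labelled anti-tag antibodies, 60 min at RT, dual-wavelength HTRF readout.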

[16] = Natriuretic polypeptide receptor (hNpr1) antagonism - Pilot counterscreen GloSensor control cell line (AID 1347045; calls by dose curve; also: series mostly up to about 38 µM)
Summary of the method: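 Luminescence was read before and 20 min after adding 50 uM SNP, which stimulates soluble guanylyl cyclase. The HEK293 cells expressing the GloSensor cGMP sensor had been preloaded with 2% reagent for 2 h and treated with compound.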

[17] = target: Atrial natriuretic peptide receptor 1 (Homo sapiens) (UniProt P16066); test: Natriuretic polypeptide receptor (hNpr1) antagonism - Pilot screen (AID 1347049; calls by dose curve;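 also: agonist-evoked cGMP luminescence read 20 min after hNppA addition; series mostly up to about 58 µM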)
Summary of the method: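 Readout is cGMP-driven firefly luciferase luminescence in HEK293 cells carrying hNpr1 and a PDE5-domain GloSensor, read before and 20 min after 0.1 nM hNppA stimulation. Cells had 2% substrate reagent for 2 h and test compound for 30 min.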

[18] = target: Atrial natriuretic peptide receptor 2 (Homo sapiens) (UniProt P20594); test: Natriuretic polypeptide receptor (hNpr2) antagonism - Pilot subtype selectivity assay (AID 1347050; calls by dose curve)
Summary of the method: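 Pilot selectivity screen against hNpr2: HEK293 cGMP-sensor cells are treated with LOPAC1280 compounds, then with hNppC peptide at 1 nM final. The cGMP-driven luminescence change over 20 min at room temperature is the read-out.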

[19] = target: T2, Tyrosine-protein phosphatase non-receptor type substrate 1 (Homo sapiens) + Leukocyte surface antigen CD47 (Homo sapiens) (UniProt P78324+Q08722); test: CD47-SIRPalpha protein protein interaction - LANCE assay qHTS validation (AID 1347057; active = well fitted curve in the direction sought with a large enough effect in the signal ratio, with a control signal flat, not every such curve was filed as active; the % refers to the signal ratio; also: series mostly up to about 38 µM)
Summary of the method: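 First, His-tagged CD47 and Eu-labelled anti-His antibody met the compound for 30 min; next, site-specifically biotinylated SIRPalpha was added for 30 min; finally streptavidin-APC was added before reading the TR-FRET ratio.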

[20] = target: T2, Tyrosine-protein phosphatase non-receptor type substrate 1 (Homo sapiens) + Leukocyte surface antigen CD47 (Homo sapiens); test: CD47-SIRPalpha protein protein interaction - HTRF assay qHTS validation (AID 1347058; active = well fitted curve in the direction sought with a large enough effect in the signal ratio, not every such curve was filed as active; the % refers to the signal ratio;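 also: recombinant soluble extracellular CD47 with His tag and biotinylated SIRPalpha domains; series mostly up to about 38 µM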)
Summary of the method: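 TR-FRET read (Ch1/Ch2 ratio) of soluble extracellular CD47 and Avi-biotinylated SIRPalpha domains in PBS pH 7.4 with 0.05% IGEPAL; 7-point compound titration. Sequential 30 min room-temperature steps; non-biotinylated SIRPalpha as control inhibitor.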

[21] = target: T2, Tyrosine-protein phosphatase non-receptor type substrate 1 (Homo sapiens) + Leukocyte surface antigen CD47 (Homo sapiens); test: CD47-SIRPalpha protein protein interaction - Alpha assay qHTS validation (AID 1347059);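 also: bead proximity luminescence from CD47 binding SIRPalpha after compound preincubation with SIRPalpha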
Summary of the method: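 Binding is measured by AlphaScreen proximity: Ni-NTA acceptor beads capture His-CD47, streptavidin donor beads capture biotin-SIRPalpha. Each of three additions (SIRPalpha with compound, CD47, beads) incubates 30 min at room temperature protected from light.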

[22] = target: Parathyroid hormone/parathyroid hormone-related peptide receptor (Homo sapiens) (UniProt Q03431); test: qHTS for PTHR1 Agonists: Optimization Screen against the NCGC LOPAC library (AID 1347079);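 also: GloSensor cAMP luminescence in HEK-293 GP2 cells expressing human PTHR1 with IBMX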
Summary of the method: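 Agonist readout: GloSensor cAMP luminescence, read after 15 min at room temperature. HEK-293-derived GP2 line carries PTHR1; compounds tested as a titration for 1 hr at 37C in presence of IBMX. M-PTH (1-15) served as control.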

[23] = system: Zika virus NS2B-NS3 protease (unlinked); test: Optimization of GU AMC qHTS for Zika virus inhibitors: Unlinked NS2B-NS3 protease assay (AID 1347151); also: series mostly up to about 52 µM; nearly all actives have a fitted effect of over 80% in size
Summary of the method: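 In this qHTS, compounds acted on 25 nM unlinked Zika NS2B–NS3 in pH 8.0 Tris/Tween buffer. Cleavage of an AMC peptide ran 15 min at room temperature, to about 20% conversion.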

[24] = target: Lysine-specific demethylase 5B (Homo sapiens) (UniProt Q9UGL1); test: Optimization screen for KDM5B Histone Demethylases FDH coupled qHTS against the LOPAC library (AID 1347166)
Summary of the method: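 KDM5BDeltaAP (200nM final) preincubated 10 min with compound, then 12.5uM H3K4Me3, 25uM a-ketoglutarate, ascorbate, Fe(II), NAD+ and FDH added; 50mM HEPES pH 7.5, 0.01% Tween-20. NADH fluorescence (340/450 nm) change over 30 min, room temperature.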

[25] = qHTS to identify inhibitors of the type 1 interferon - major histocompatibility complex class I in skeletal muscle: primary screen against the NCATS LOPAC collection (AID 1347405);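 also: lytic HiBiT luminescence reporting HLA-B protein level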
Summary of the method: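 Luminescence from HiBiT fused to endogenous HLA-B in CRISPR-engineered human myoblasts served as the read-out. Cells received 4.0 ng/ml IFN-beta plus compound (seven concentrations, 1:4.3 steps, highest 46 uM final) for 24 hrs before lytic detection.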

[26] = qHTS for inhibitors of adenylyl cyclases using a fission yeast platform: a pilot screen against the NCATS LOPAC library (AID 1347410)
Summary of the method: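 Inhibition of GNAS-stimulated AC9 activity in S. pombe was inferred from derepression of a PKA-repressed fbp1-GFP reporter, measured as cytometric fluorescence after 18 h at 30C with compounds at up to 57 µM.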

[27] = Validation qHTS assay for inhibitors of Activation Induced Cytidine Deaminase (AID): UDG Counterscreen signal (AID 1347427)
Summary of the method: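 Counterscreen read of UDG activity (2 U/mL, 4/3x) in the FRET deamination format with AID (1 uM, 4/3x), DJC20/DJC23 substrates (250 nM, 4x), 4 h at room temperature. NaOH stop, fluorescence at 560 ex/665 em.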

[28] = target: Single-stranded DNA cytosine deaminase (Homo sapiens) (UniProt Q9GZX7); test: Validation qHTS assay for inhibitors of Activation Induced Cytidine Deaminase (AID): AID signal (AID 1347429)
Summary of the method: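 Fluorescence at 540 nm excitation and 590 nm emission reports ssDNA cytosine deamination by AID, with UDG in the same well. Compound-treated reactions ran 4 hr at room temperature with DJC20/DJC23 substrate, followed by 30 min NaOH treatment.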

[29] = target: Calcium and integrin-binding protein 1 (Homo sapiens) (UniProt Q99828); test: Validation qHTS for Identification of Calcium Integrin Binding protein 1 (CIB1) Competitor (AID 1508618)
Summary of the method: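 CIB1-GST (1 uM final) in 5 mM HEPES pH 7.4, 125 mM NaCl, 5 mM CaCl2, 0.01% Tween20 was preincubated 15 min at room temperature with compound (up to 114 uM), then FITC-alphaIIb peptide (100 nM) added for 15 min; fluorescence polarization read.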

Papain (Carica papaya) = Papain (Carica papaya) (UniProt P00784); test: Primary qHTS assay for inhibitors of the protease papain (AID 1645873);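 also: papain turnover of Z-FR-AMC read as the AMC fluorescence gain over 10 min; series mostly up to about 50 µM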
[30] = target: Metallo-beta-lactamase type 2 (Klebsiella pneumoniae) (UniProt C7C422); test: qHTS to identify inhibitors of the New Delhi Metallo-beta-lactamase (NDM): assay validation screen against the NCATS LOPAC Collection (AID 1794843);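 also: nitrocefin turnover by NDM-1 measured as 485 nm absorbance at plateau; series mostly up to about 38 µM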
Summary of the method: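 NDM-1 at 2 nM final in 50 mM HEPES pH 7.0 with 1 uM ZnSO4 and 0.01% Tween20 was preincubated with library compounds in DMSO. Nitrocefin (50 uM stock) was then added, and absorbance at 485 nm was read at the kinetic plateau.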

[31] = target: Phospholipid hydroperoxide glutathione peroxidase GPX4 (Homo sapiens) (UniProt P36969); test: Primary qHTS Assay for Inhibitors of Recombinant Selenoprotein Glutathione Peroxidase 4 (GPX4) (AID 1845192); details: outcome: dose series up to 50 µM unless noted; also: nearly all actives have a fitted effect of over 65% in size
Summary of the method: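 NADPH consumption, followed by fluorescence at 340/450 nm between 0 and 15 min, reports GPX4 activity via coupled glutathione reductase (100 nM). Enzyme 200 nM was pre-exposed to compound 30 min; 0.5 mM cumene hydroperoxide and 1 mM GSH served as substrates.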

Measured: Potency

T1 sequence (P35557 whole entry, looked up): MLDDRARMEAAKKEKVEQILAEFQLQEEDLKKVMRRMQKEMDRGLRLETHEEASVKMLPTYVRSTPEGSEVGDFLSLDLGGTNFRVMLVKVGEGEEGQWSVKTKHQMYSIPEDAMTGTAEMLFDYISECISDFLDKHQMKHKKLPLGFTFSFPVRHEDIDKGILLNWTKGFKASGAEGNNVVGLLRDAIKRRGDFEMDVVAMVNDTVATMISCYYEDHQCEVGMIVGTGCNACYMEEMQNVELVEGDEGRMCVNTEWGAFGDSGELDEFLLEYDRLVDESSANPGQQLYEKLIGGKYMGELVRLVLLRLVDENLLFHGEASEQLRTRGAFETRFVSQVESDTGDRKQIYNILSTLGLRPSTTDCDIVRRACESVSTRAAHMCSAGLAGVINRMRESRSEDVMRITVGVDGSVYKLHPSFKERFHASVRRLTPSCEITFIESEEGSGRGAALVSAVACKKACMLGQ
T1 sequence (Q14397 whole entry, looked up): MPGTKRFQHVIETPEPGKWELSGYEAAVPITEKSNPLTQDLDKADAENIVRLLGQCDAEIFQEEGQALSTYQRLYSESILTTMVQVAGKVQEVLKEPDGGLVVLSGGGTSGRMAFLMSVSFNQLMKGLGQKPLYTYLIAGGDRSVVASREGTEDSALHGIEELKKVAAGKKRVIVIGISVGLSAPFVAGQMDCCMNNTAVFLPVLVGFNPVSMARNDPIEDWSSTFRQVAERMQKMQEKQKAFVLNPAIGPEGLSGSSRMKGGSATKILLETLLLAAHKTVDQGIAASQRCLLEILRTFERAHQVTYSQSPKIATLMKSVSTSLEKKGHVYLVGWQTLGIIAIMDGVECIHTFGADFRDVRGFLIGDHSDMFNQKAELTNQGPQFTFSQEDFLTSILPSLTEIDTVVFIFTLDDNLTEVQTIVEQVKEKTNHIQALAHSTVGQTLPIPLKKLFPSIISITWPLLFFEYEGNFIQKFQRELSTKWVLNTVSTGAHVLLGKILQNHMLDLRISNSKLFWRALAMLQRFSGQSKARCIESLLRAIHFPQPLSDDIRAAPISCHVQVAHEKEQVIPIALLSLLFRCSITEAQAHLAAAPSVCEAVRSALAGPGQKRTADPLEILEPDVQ
T2 sequence (P78324 whole entry, looked up): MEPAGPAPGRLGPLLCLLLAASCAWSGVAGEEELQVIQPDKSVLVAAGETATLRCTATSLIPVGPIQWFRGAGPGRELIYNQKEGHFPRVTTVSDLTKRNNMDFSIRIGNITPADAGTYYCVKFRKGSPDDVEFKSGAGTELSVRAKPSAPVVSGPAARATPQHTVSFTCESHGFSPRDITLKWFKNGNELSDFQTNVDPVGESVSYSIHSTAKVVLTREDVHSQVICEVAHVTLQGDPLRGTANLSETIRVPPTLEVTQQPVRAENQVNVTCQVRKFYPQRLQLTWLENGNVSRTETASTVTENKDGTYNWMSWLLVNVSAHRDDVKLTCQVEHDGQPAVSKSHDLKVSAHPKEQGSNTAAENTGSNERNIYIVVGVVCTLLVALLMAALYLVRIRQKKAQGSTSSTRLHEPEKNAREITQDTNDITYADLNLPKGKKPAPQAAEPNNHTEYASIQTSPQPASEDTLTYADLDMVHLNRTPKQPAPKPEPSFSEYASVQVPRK
T2 sequence (Q08722 whole entry, looked up): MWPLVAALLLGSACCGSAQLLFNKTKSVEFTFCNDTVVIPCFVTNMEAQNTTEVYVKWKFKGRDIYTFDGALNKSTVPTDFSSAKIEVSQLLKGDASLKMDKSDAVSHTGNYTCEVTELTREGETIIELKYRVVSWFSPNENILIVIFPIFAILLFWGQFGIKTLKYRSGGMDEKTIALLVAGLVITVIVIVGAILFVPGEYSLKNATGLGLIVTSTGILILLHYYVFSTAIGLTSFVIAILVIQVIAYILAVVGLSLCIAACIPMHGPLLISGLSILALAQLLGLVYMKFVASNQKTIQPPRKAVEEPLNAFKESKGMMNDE
Sequence of phosphoglycerate mutase (Leishmania major) (Q4Q090 1-553): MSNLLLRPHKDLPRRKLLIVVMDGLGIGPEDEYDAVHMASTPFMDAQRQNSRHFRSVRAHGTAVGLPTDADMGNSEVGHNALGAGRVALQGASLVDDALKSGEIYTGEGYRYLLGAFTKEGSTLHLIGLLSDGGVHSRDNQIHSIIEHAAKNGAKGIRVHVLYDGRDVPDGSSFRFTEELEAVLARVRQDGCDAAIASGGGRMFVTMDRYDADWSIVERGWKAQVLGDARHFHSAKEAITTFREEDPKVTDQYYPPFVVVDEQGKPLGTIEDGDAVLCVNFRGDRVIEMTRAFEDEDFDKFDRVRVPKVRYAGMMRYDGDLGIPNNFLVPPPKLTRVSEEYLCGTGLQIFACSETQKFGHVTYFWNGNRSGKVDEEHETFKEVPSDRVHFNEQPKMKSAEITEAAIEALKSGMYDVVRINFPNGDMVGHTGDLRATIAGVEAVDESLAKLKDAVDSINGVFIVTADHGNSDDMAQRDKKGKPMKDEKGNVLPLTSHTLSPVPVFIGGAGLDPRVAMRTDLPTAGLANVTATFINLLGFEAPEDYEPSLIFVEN
Sequence of Calcium and integrin-binding protein 1 (Homo sapiens) (Q99828 whole entry, looked up): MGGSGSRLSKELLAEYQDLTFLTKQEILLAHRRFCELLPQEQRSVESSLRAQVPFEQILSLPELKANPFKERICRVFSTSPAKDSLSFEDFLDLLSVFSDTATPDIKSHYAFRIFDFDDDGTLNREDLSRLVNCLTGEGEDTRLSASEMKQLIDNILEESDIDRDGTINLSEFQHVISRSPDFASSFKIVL
Sequence of Metallo-beta-lactamase type 2 (Klebsiella pneumoniae) (C7C422 whole entry, looked up): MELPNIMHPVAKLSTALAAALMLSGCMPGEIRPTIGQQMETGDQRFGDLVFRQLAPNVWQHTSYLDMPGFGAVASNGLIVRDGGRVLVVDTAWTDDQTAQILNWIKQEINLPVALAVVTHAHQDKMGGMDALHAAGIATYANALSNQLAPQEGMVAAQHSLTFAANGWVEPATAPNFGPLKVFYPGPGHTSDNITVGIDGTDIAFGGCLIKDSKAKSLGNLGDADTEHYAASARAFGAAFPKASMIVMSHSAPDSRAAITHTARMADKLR
Sequence of Glucagon-like peptide 1 receptor (Homo sapiens) (P43220 whole entry, looked up): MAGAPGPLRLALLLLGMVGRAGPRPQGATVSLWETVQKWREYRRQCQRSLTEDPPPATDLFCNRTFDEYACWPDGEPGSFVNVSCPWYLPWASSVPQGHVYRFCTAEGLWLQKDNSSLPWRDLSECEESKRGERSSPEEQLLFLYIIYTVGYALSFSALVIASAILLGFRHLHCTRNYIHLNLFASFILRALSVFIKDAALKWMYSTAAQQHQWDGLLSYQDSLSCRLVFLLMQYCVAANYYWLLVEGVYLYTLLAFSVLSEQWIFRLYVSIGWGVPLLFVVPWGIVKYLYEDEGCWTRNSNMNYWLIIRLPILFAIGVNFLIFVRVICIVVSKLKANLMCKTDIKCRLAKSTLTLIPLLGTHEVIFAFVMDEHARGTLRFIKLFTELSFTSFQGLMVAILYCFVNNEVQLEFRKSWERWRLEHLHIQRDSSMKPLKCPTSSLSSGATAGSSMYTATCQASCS
Sequence of Glutaminase kidney isoform, mitochondrial (Homo sapiens) (O94925 whole entry, looked up, canonical isoform): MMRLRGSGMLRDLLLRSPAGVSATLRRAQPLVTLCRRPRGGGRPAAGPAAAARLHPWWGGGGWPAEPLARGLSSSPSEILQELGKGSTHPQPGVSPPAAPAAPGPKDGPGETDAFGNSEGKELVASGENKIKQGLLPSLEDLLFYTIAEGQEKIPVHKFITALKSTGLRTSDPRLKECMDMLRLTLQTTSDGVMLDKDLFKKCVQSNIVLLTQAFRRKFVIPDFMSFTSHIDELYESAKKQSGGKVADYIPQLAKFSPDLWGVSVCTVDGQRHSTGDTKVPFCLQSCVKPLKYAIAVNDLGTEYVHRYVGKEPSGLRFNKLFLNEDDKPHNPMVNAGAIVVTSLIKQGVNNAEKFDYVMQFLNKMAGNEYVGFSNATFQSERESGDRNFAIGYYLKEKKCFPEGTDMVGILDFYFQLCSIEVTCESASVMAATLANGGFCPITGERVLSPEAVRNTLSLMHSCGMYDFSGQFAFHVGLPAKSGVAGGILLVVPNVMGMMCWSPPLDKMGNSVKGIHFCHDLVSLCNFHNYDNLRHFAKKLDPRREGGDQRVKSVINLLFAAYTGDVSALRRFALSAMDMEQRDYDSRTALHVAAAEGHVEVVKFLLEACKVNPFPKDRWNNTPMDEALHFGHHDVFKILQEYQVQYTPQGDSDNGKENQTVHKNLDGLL
Sequence of Arylsulfatase A (Homo sapiens) (P15289 whole entry, looked up): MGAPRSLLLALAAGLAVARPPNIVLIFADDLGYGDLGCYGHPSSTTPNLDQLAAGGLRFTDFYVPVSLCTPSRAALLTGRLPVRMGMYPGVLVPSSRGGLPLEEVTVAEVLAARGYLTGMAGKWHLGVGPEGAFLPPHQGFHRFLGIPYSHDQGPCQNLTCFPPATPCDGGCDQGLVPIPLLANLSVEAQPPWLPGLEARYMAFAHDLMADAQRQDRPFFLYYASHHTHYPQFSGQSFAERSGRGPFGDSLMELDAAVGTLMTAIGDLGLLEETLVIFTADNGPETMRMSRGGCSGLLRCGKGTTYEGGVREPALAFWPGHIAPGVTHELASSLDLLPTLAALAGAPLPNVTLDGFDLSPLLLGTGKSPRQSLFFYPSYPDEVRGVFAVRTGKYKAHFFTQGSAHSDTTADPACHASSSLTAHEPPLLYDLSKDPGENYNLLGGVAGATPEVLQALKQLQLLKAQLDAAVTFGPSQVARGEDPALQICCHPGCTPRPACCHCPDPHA
Sequence of Single-stranded DNA cytosine deaminase (Homo sapiens) (Q9GZX7 whole entry, looked up): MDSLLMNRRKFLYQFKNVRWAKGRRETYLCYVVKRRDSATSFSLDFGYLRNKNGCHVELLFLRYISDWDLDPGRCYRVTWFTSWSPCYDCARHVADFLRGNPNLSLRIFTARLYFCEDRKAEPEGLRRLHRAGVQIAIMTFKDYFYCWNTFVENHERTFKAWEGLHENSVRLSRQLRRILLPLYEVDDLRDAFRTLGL

CC[N+](CC)(CC)CC
inactive: all assays above
